This passage reports outcome and AC50 results from PubChem BioAssay (EPA / NIEHS).

A word on the AC50: it is the concentration at which the activity in the assay is half-maximal.

Molecules are shown by their SMILES. Records with an inconclusive call do not appear. Activity calls are given as the source filed them. The calls were made as follows, unless noted: active = hit-call score of the fitted dose curve at least 0.9, where 1 is the maximum; inconclusive = response in the unintended direction; inactive = score below 0.9.

The nature of assay [1]: ATG_TCF_b_cat_CIS: Attagene CIS-FACTORIAL HepG2 Assay for human T-Cell-Factor with beta-catenin (TCF/b-cat) (AID 2282965; active = hit-call score of the fitted dose curve at least 0.9, where 1 is the maximum; inactive = score below 0.9). Particulars: HepG2 TCF/beta-catenin cis-reporter transcription, actives raise or lower the signal. Summed up: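 Measured: reporter mRNA in HepG2 transiently transfected with cis-promoter reporter units, 24 h after chemical addition. Fitting was bidirectional, DMSO as negative control.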

Assay [2] can be described thus: ATG_TAL_CIS: Attagene CIS-FACTORIAL HepG2 Assay for human TAL Basal Promoter (AID 2282966; active = hit-call score of the fitted dose curve at least 0.9, where 1 is the maximum; inactive = score below 0.9;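 also: background control endpoint measuring basal TAL promoter reporter mRNA not a specific factor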). Particulars: HepG2 Attagene cis-factorial TAL promoter reporter; actives raise or lower the signal. Summed up: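 Fluorescence of labelled reporter cDNA fragments, resolved by capillary electrophoresis, gave the readout. Human HepG2 liver cells carried transiently transfected cis-element reporter units and were treated for 24 hours; activity was fitted bidirectionally against DMSO.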

The nature of assay [3]: ATG_TGFb_CIS: Attagene CIS-FACTORIAL HepG2 Assay for human Transforming Growth Factor (TGF) (AID 2282967; active = hit-call score of the fitted dose curve at least 0.9, where 1 is the maximum; inactive = score below 0.9). As to conditions: HepG2 Attagene CIS TGFb reporter, mRNA transcription; actives raise or lower the signal. Summed up: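 HepG2 cells transiently transfected with cis-promoter-driven multiple reporter units measure endogenous TF activity; reporter mRNA quantified at 24 h by RT-PCR, FAM labeling, HpaI digestion and capillary electrophoresis. Bidirectional fit vs DMSO.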

The target in assay [4] is Estrogen receptor (Homo sapiens) (UniProt P03372). In words: ATG_ERa_TRANS: Attagene TRANS-FACTORIAL HepG2 Assay for human Estrogen Receptor alpha (ERa) (AID 2282970). As to conditions: HepG2 Attagene TRANS ERa GAL4 reporter, mRNA. The procedure, abridged: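 Human liver HepG2, transient transfection of multiple GAL4-UAS reporter units; TRANS format (exogenous NR-Gal4 chimera). 24 h dosing. Readout: reporter mRNA, RT-PCR, 6-FAM primer extension, HpaI digest, capillary electrophoresis. Positive direction vs DMSO.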

Assay [5] addresses X-box-binding protein 1 (Homo sapiens) (UniProt P17861). In words: ATG_Xbp1_CIS: Attagene CIS-FACTORIAL HepG2 Assay for human X-box Binding Protein 1 (XBP1) (AID 2282972; active = hit-call score of the fitted dose curve at least 0.9, where 1 is the maximum; inactive = score below 0.9). Particulars: HepG2 XBP1 cis-element reporter, Attagene multiplex; actives raise or lower the signal. The procedure, abridged: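 HepG2, transient MRTU transfection (cis-promoter driven), 24 h compound exposure. Total RNA → oligo(dT) RT → PCR → 6-FAM labeling → HpaI cut → CE. Bidirectional fit vs DMSO.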

Assay [6] in a line: ATG_M_19_TRANS: Attagene TRANS-FACTORIAL HepG2 Assay for M19 Transcription Factor (Internal Marker) (AID 2282974). As to conditions: HepG2 Attagene TRANS-FACTORIAL M19 internal marker reporter. Summed up:
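HepG2 cells transiently transfected with multiple GAL4-UAS reporter transcription units were exposed to chemicals for 24 h. Reporter mRNA was read by RT-PCR, 6-FAM primer extension, HpaI digestion and capillary electrophoresis; gain of signal fitted relative to DMSO.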

Assay [7] deals with Oxysterols receptor LXR-beta (Homo sapiens) (UniProt P55055). In words: ATG_LXRb_TRANS: Attagene TRANS-FACTORIAL HepG2 Assay for human Liver X Receptor beta (LXRb) (AID 2282981). As to conditions: HepG2 Attagene TRANS GAL4-LXRb reporter, mRNA. Summed up:
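Cells: HepG2, transiently transfected with GAL4-UAS reporter units plus LXRb-Gal4 fusion. Treatment: 24 h. Detection: reporter mRNA by RT-PCR, 6-FAM labelling, HpaI digestion, capillary electrophoresis.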

Assay [8] is described as follows: ATG_M_32_TRANS: Attagene TRANS-FACTORIAL HepG2 Assay for M32 Transcription Factor (Internal Marker) (AID 2282984).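 Also: transcript level of a background control reporter unit measured by RT-PCR and capillary electrophoresis.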 As to conditions: HepG2 Attagene TRANS M32 internal marker reporter. Summed up: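 Using transiently transfected HepG2 cells exposed to test chemicals for 24 h, reporter transcripts are converted to labelled cDNA fragments and quantified by capillary electrophoresis. DMSO defines the activity baseline.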

The target in assay [9] is Transcriptional activator Myb (Homo sapiens) (UniProt P10242). In words: ATG_Myb_CIS: Attagene CIS-FACTORIAL HepG2 Assay for human Myeloblastosis (Myb) Proto-Oncogene Transcription Factor (AID 2282986; active = hit-call score of the fitted dose curve at least 0.9, where 1 is the maximum; inactive = score below 0.9). As to conditions: HepG2 Attagene CIS-FACTORIAL Myb reporter transcription; actives raise or lower the signal. The procedure, abridged:
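HepG2 cells were transiently transfected with cis-regulated multiple reporter transcription units reflecting endogenous Myb activity, then exposed to compound for 24 hours. Reporter mRNA was measured by RT-PCR with capillary electrophoresis; bidirectional fitting versus DMSO baseline.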

The nature of assay [10]: ATG_VDRE_CIS: Attagene CIS-FACTORIAL HepG2 Assay for human Vitamin D Receptor Element (VDRE) (AID 2282968; active = hit-call score of the fitted dose curve at least 0.9, where 1 is the maximum; inactive = score below 0.9). Particulars: HepG2 VDRE cis-reporter transcription, actives raise or lower the signal. Summed up:
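In transiently transfected HepG2 liver cells, gain or loss of reporter mRNA after 24 h exposure is scored relative to DMSO, using fluorescence detection by capillary electrophoresis of RT-PCR products.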

The target in assay [11] is Nuclear receptor subfamily 1 group I member 3 (Homo sapiens) (UniProt Q14994). In words: ATG_CAR_TRANS: Attagene TRANS-FACTORIAL HepG2 Assay for human Constitutive Androstane Receptor (CAR) (AID 2282969).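 Also: activators raise reporter mRNA above DMSO so AC50 marks induction.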 Particulars: HepG2 Attagene TRANS-FACTORIAL CAR reporter. The procedure, abridged:
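Readout is reporter mRNA induction, quantified by fluorescent primer extension and capillary electrophoresis after RT-PCR. Cells were HepG2 transiently carrying chimeric NR-Gal4 constructs with GAL4-UAS reporters, treated for 24 h; activity scored upward from DMSO.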

The nature of assay [12]: ATG_GAL4_TRANS: Attagene TRANS-FACTORIAL HepG2 Assay for GAL4 (Internal Marker) (AID 2282976). Particulars: HepG2 Attagene TRANS GAL4 internal marker reporter. The procedure, abridged:
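First, HepG2 cells were transfected with reporter units under GAL4-UAS control. Next, they were treated with chemical for 24 h. Finally, RNA was reverse-transcribed, PCR-amplified, FAM-labelled and resolved by capillary electrophoresis, with induction scored against DMSO.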

For assay [13], the target named is Glucocorticoid receptor (Homo sapiens) (UniProt P04150). In words: ATG_GR_TRANS: Attagene TRANS-FACTORIAL HepG2 Assay for human Glucocorticoid Receptor (GR) (AID 2282978).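 Also: activators score as hits since higher reporter transcript over DMSO is fitted.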 As to conditions: HepG2 Attagene TRANS GR reporter, mRNA transcription. The procedure, abridged:
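HepG2 cells transiently transfected with multiplexed reporter units in which chimeric NR-GAL4 proteins drive GAL4-UAS reporters; 24 h compound exposure. Reporter mRNA measured by RT-PCR, 6-FAM labelling, HpaI digestion and capillary electrophoresis; gain-of-signal fitted versus DMSO.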

The target of assay [14] is Hepatocyte nuclear factor 4-alpha (Homo sapiens) (UniProt P41235). In words: ATG_HNF4a_TRANS: Attagene TRANS-FACTORIAL HepG2 Assay for human Hepatocyte Nuclear Factor 4 alpha (HNF4a) (AID 2282982). As to conditions: HepG2 HNF4a transactivation reporter, mRNA readout. Summed up: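 Transfected HepG2 reporter cells are dosed for 24 h; reporter RNA is reverse-transcribed, amplified, fluorescently labelled and HpaI-digested before CE sizing. Positive-direction fit against DMSO.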

Assay [15] in a line: ATG_M_06_TRANS: Attagene TRANS-FACTORIAL HepG2 Assay for M06 Transcription Factor (Internal Marker) (AID 2282983).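 Also: reporter transcript level by RT-PCR then capillary electrophoresis fluorescence.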 As to conditions: HepG2 Attagene TRANS M06 internal marker reporter. The procedure, abridged: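 Transfect HepG2 with MRTUs → dose compounds 24 h → isolate RNA, oligo(dT) RT → PCR with reporter primers → 6-FAM primer extension → HpaI digest → CE fragment analysis. Positive direction vs DMSO.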

Assay [16] has as its target Nuclear receptor subfamily 4 group A member 2 (Homo sapiens) (UniProt P43354). In words: ATG_NURR1_TRANS: Attagene TRANS-FACTORIAL HepG2 Assay for human Nuclear Receptor Related Protein 1 (NURR1) (AID 2282985). Particulars: HepG2 Attagene TRANS reporter, mRNA readout. The procedure, abridged:
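Cells: HepG2, transiently transfected. Exposure: 24 h. Detection: fluorescence of labelled RT-PCR products separated by capillary electrophoresis; upward fit versus DMSO.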

Assay [17] has as its target Steroid hormone receptor ERR1 (Homo sapiens) (UniProt P11474). In words: ATG_ERRa_TRANS: Attagene TRANS-FACTORIAL HepG2 Assay for human Estrogen-Related Receptor alpha (ERRa) (AID 2282971). As to conditions: HepG2 Attagene TRANS reporter, ERRa transactivation. Summed up:
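Reporter transcript induction was quantified by RT-PCR and capillary electrophoresis of FAM-labelled, HpaI-cut products after 24 h treatment of HepG2 cells carrying transiently transfected GAL4-UAS reporter units and an exogenous ERRa-Gal4 fusion; activity scored as increase over DMSO.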

For assay [18], the target named is Estrogen-related receptor gamma (Homo sapiens) (UniProt P62508). In words: ATG_ERRg_TRANS: Attagene TRANS-FACTORIAL HepG2 Assay for human Estrogen-Related Receptor gamma (ERRg) (AID 2282977).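 Also: hits increase reporter signal over DMSO so potencies reflect activators.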 As to conditions: HepG2 Attagene TRANS reporter, ERRg transactivation. Summed up: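 Transient HepG2 transfectants, 24 h compound exposure, GAL4-UAS reporter mRNA by RT-PCR/6-FAM labelling/capillary electrophoresis; positive direction vs DMSO.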

Assay [19] concerns the target Bile acid receptor (Homo sapiens) (UniProt Q96RI1). In words: ATG_FXR_TRANS: Attagene TRANS-FACTORIAL HepG2 Assay for Farnesoid X Receptor (FXR) (AID 2282979).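 Also: hits raise reporter mRNA above DMSO so AC50 marks FXR activation.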 Particulars: HepG2 Attagene TRANS FXR-GAL4 reporter transcription. The procedure, abridged:
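Transient transfection of HepG2 with multiplexed GAL4-UAS reporter units; exogenous FXR-GAL4 chimera. Dose 24 h → TriZol RNA → oligo(dT) RT → PCR, 6-FAM primer extension, HpaI cut → CE. Gain vs DMSO.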

The target in assay [20] is Oxysterols receptor LXR-alpha (Homo sapiens) (UniProt Q13133). In words: ATG_LXRa_TRANS: Attagene TRANS-FACTORIAL HepG2 Assay for human Liver X Receptor alpha (LXRa) (AID 2282980). As to conditions: HepG2 Attagene TRANS reporter, LXRa transactivation. Summed up: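 Transfect HepG2 with GAL4-UAS multiplex reporter constructs (TRANS format, chimeric receptor-GAL4); treat 24 h; extract RNA, reverse-transcribe, PCR-amplify, FAM-label, HpaI-digest; resolve fragments by capillary electrophoresis. Upward response vs DMSO.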
Oxysterols receptor LXR-alpha (Homo sapiens), sequence (Q13133 whole entry, looked up, the tested form may be a part): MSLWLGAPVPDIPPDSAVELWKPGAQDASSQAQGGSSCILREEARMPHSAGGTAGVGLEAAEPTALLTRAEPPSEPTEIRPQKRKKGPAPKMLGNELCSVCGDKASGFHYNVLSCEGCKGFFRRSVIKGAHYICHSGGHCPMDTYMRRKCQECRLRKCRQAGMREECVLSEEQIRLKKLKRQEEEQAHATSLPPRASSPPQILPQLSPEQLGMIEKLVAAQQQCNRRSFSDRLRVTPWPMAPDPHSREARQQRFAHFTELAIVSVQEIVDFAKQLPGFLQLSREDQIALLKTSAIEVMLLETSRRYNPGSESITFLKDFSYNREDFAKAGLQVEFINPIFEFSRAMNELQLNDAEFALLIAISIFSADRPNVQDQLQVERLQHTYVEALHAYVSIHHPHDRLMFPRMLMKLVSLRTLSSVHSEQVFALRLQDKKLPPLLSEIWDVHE

Oxysterols receptor LXR-beta (Homo sapiens), sequence (P55055 whole entry, looked up, the tested form may be a part): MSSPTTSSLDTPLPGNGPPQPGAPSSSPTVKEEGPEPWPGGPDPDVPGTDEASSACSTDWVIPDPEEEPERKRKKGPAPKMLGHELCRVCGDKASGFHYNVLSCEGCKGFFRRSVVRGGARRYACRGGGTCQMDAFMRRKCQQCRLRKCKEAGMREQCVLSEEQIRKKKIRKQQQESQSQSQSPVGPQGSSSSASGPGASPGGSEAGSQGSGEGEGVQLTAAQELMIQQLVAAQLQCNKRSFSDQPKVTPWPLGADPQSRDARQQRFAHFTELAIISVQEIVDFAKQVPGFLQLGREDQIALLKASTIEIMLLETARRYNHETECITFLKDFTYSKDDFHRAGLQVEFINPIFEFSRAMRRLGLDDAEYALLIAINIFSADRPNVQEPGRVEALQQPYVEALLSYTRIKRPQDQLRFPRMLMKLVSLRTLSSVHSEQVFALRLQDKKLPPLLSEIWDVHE
Hepatocyte nuclear factor 4-alpha (Homo sapiens), sequence (P41235 whole entry, looked up): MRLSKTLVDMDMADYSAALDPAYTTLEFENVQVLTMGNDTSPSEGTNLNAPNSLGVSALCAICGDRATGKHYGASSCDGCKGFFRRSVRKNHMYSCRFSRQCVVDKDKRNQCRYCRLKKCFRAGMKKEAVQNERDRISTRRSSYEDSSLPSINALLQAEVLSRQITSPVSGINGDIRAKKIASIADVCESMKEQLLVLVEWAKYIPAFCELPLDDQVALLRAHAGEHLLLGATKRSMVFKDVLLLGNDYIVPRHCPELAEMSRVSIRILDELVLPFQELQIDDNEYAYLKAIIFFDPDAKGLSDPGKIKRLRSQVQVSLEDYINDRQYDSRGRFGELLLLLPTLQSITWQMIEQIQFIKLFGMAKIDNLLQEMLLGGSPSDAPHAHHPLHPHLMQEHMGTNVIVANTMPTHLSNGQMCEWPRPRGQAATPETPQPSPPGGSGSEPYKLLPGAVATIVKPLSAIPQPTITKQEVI
Nuclear receptor subfamily 4 group A member 2 (Homo sapiens), sequence (P43354 whole entry, looked up): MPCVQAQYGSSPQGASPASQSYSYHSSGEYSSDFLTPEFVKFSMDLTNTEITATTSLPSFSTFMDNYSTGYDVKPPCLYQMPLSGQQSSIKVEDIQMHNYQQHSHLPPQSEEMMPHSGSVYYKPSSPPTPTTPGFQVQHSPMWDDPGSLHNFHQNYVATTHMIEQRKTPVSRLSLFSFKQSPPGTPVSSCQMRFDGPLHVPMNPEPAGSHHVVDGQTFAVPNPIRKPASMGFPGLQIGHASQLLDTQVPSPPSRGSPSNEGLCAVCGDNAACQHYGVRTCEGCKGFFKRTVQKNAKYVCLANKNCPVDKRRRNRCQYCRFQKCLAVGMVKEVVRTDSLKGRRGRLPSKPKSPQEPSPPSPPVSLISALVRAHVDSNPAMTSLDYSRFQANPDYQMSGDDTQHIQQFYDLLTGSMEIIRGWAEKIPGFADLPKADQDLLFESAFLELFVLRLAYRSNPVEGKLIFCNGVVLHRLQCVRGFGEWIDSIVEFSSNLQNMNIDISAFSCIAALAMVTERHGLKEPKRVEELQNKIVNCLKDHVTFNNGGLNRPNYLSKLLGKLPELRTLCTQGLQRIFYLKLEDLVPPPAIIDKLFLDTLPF
Glucocorticoid receptor (Homo sapiens), sequence (P04150 whole entry, looked up, the tested form may be a part): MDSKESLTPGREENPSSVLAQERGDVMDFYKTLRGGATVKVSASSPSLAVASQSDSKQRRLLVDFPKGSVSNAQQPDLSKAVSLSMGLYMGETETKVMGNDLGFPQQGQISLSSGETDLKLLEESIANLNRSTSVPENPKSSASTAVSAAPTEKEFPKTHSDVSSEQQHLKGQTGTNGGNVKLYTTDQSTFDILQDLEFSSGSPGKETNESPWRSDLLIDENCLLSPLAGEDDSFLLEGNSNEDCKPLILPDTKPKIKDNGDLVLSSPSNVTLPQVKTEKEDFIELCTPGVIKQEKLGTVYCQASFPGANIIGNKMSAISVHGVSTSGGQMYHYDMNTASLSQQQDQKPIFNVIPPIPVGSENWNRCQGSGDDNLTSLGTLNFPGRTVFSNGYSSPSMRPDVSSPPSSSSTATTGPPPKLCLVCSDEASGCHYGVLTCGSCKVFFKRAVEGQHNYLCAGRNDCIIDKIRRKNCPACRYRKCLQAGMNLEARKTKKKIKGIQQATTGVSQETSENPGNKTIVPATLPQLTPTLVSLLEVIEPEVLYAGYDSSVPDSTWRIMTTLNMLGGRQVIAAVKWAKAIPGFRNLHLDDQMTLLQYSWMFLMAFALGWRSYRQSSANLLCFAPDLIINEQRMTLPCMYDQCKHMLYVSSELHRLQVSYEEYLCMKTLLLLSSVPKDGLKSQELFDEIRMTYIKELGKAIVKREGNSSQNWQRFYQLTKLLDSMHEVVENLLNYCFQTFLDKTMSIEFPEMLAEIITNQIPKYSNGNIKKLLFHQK
Estrogen receptor (Homo sapiens), sequence (P03372 whole entry, looked up, the tested form may be a part): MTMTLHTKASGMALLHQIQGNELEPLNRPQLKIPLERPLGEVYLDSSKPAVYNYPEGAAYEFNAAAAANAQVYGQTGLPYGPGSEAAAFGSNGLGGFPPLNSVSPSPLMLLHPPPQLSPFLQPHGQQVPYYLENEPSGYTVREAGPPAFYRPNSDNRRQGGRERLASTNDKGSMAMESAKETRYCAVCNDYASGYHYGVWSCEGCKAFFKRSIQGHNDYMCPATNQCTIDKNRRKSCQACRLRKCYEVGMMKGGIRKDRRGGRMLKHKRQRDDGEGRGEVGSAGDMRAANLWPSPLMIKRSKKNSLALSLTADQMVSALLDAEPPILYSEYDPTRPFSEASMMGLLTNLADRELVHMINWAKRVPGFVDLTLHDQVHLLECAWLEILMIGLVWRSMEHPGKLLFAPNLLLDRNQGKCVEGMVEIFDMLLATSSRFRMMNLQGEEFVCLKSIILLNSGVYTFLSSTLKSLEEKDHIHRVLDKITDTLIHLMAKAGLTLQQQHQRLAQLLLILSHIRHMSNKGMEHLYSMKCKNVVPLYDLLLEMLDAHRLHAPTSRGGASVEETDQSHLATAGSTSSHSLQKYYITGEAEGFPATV
Bile acid receptor (Homo sapiens), sequence (Q96RI1 whole entry, looked up, the tested form may be a part): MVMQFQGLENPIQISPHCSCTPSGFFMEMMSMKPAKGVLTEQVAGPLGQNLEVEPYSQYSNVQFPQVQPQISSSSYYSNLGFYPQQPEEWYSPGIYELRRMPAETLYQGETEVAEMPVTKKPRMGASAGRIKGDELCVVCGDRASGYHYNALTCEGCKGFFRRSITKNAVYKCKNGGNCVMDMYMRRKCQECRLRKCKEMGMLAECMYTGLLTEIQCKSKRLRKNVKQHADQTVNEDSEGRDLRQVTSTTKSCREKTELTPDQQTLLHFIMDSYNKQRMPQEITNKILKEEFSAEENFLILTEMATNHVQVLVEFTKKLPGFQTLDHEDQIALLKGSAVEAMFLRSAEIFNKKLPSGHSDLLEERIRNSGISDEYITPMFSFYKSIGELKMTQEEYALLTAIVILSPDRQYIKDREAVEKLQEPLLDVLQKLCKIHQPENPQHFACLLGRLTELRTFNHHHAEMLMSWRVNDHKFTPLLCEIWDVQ
Transcriptional activator Myb (Homo sapiens), sequence (P10242 whole entry, looked up): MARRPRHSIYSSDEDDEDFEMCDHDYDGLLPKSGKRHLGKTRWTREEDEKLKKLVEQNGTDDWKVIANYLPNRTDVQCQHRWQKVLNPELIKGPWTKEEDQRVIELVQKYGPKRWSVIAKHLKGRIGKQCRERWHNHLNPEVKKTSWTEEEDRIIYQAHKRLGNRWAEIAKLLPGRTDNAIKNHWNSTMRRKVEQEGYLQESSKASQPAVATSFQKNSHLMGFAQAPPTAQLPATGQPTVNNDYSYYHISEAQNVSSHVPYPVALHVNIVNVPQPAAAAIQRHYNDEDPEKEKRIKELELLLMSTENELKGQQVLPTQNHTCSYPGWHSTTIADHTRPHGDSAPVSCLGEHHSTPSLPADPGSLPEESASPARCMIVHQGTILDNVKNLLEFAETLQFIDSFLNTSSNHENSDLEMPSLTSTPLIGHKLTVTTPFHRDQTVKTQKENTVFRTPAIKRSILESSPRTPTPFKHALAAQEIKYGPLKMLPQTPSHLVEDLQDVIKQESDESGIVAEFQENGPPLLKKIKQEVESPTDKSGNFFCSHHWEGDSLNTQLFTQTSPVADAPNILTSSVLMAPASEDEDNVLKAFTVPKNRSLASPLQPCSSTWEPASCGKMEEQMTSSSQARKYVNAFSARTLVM
X-box-binding protein 1 (Homo sapiens), sequence (P17861 whole entry, looked up): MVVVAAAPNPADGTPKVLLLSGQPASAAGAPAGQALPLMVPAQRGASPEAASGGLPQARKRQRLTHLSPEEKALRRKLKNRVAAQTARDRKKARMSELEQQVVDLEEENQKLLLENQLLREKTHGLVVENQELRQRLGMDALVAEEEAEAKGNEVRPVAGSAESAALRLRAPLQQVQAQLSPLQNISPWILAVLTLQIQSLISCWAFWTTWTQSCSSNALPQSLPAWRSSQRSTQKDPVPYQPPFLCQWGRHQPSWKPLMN

For the molecule `CCCCCc1cccc(=O)o1`, the outcome in assay [1], in [2], in [3], in assay [4], in [5] and in [6] was inactive. The call in assay [7], in assay [8] and in assay [9] was inactive.

For the molecule `CC(=O)c1ccc(C)cc1`, the call in assay [1], in assay [3], in assay [10], in assay [11], in assay [4] and in assay [5] was inactive. Besides, the call in assay [6], in [12], in assay [13], in assay [14], in assay [15] and in assay [8] was inactive. The molecule was classed as inactive in assay [9].

On to `[Na+]`, for which the molecule was called inactive in assay [1], in [2], in assay [3], in assay [5], in assay [6] and in assay [12]. The result in assay [16] and in assay [9] was inactive.

Consider `CC(=O)N(C)C`, for which the outcome in assay [1], in assay [2], in [3], in [17], in [5] and in assay [6] was inactive. Further, the molecule was classed as inactive in assay [12], in [18], in assay [13] and in assay [9].

In the case of `CCO[Si](CCC#N)(OCC)OCC`, the molecule was called inactive in assay [1], in assay [2], in assay [3], in assay [4], in [5] and in assay [12]. Also, the call in assay [13], in [19], in assay [20], in [7], in assay [14] and in assay [15] was inactive. Further, the result in assay [8] and in [9] was inactive.

As for `CC(C)=CC(=O)O`, the molecule was classed as inactive in assay [1], in [2], in assay [3], in [5], in assay [12] and in assay [20]. Besides, the molecule was classed as inactive in assay [14], in assay [15], in assay [8] and in [9]. Also, the half-maximal activity concentration (AC50) in [4] was 49.1 µM (active).

As to `CC(=O)c1ccc2ccccc2c1`, the call in assay [1], in assay [3], in assay [10], in assay [11], in [5] and in assay [6] was inactive. The molecule was classed as inactive in assay [12], in assay [13], in assay [19], in assay [20], in assay [16] and in assay [9]. In assay [4], the AC50 is 42.4 µM (active).

For `CC(=O)CC(=O)N(C)C`, the molecule was classed as inactive in assay [1], in [2], in assay [3], in [5], in assay [12] and in assay [13]. Also, the result in [19], in [7], in assay [14], in [15], in assay [8] and in assay [16] was inactive. Further, the result in assay [9] was inactive.

Regarding `O=C(O)c1ccco1`, the molecule was classed as inactive in [1], in assay [2], in assay [3], in assay [4], in assay [6] and in assay [8]. In addition, in [9], the molecule was classed as inactive.
